Compounds without any hit were thinned out: in the full panel of roughly 79,000, 15% have a hit. Active and inactive are the calls of the source. Cut-off read from the data, not from the text of the source: active = growth inhibition above about 70%; inactive = the rest.

A short description of this assay: NCI Yeast Anticancer Drug Screen. Data for the mlh1 rad18 strain (AID 175). The note with it: S. cerevisiae mlh1 rad18 strain growth inhibition; at 50.0 µM; active compounds read high. Put shortly:
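Steps: expose repair-defective yeast to compound; measure growth; express inhibition against vehicle-treated controls.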
As for `c1ccc(-c2c3ccccc3cc3c2ccc2ccccc23)cc1`, the growth inhibition is 0.55% (inactive).

Take `CCCCCCC(C)(C)NC(N)=O`: the growth inhibition is -11.8% (inactive).

With `Cc1ncc(N)nc1C`, the growth inhibition is -43% (inactive).

Turning to `CC(=O)OCc1ccc(C)cc1`, the growth inhibition was 0.3% (inactive).

As for `O=C(O)CCc1ccccc1CC(=O)O`, the growth inhibition was 13.2% (inactive).

As for `CC(=O)O[C@H]1C[C@]2(C)C(CCC3O[C@@]32C)[C@@]2(CC(c3ccoc3)OC2O)[C@@H]1C` (stereo not given in full), the growth inhibition was -13.2% (inactive).

Take `CC1=C(CC2C(=O)N(c3ccccc3)S(=O)(=O)NC2C)C(=O)N(c2ccccc2)S(=O)(=O)N1C` (stereo not given): the growth inhibition is 8.5% (inactive).

On to `O/N=C1/C(=C/c2ccc(F)cc2)CCCC1C(NO)c1ccc(F)cc1` (stereo not given), for which the growth inhibition was -17.7% (inactive).

Consider `COC(=O)N/N=C/c1oc(-c2ccccc2)c(-c2ccccc2)c1[N+](=O)[O-]`, for which the growth inhibition was -8.2% (inactive).

As for `COc1ccc(C2C3=C(CC(C)(C)CC3=O)Oc3cc4c(cc32)OCO4)cc1` (stereo not given), the growth inhibition is -4.95% (inactive).

Take `CN(C)NC(=O)Nc1cccc2ccccc12`: the growth inhibition is -20.4% (inactive).

Turning to `CC(C)(C)OC(=O)C1CCC/C1=N/Nc1ccc([N+](=O)[O-])cc1[N+](=O)[O-]` (stereo not given), the growth inhibition was -11.6% (inactive).

On to `CC(C)CCCC(C)CCCl` (stereo not given), for which the growth inhibition is -0.2% (inactive).

Regarding `NC(=O)N/N=C(\Cc1nc2ccc(Cl)cc2[nH]c1=O)C(=O)Nc1ccc(Cl)cc1Cl`, the growth inhibition is 15.2% (inactive).

As for `Cc1[nH]n(C(=N)N)c(=O)c1CCO`, the growth inhibition is -50.7% (inactive).

Consider `CC(=O)OCC1OC(n2cnc([N+](=O)[O-])c2Br)C(OC(C)=O)C1OC(C)=O` (stereo not given), for which the growth inhibition is 21.8% (inactive).

Take `CCCCCCCC(CC#N)(CCCCC)CCCCCC` (stereo not given): the growth inhibition was 26.1% (inactive).

As to `CCN(CC)CCNc1cc(C)nc(/N=C(\N)Nc2ccc(Cl)cc2)n1`, the growth inhibition is 30.8% (inactive).

Turning to `O=C(O)c1cc2c([nH]1)-c1cccnc1C(=O)C2=O`, the growth inhibition was 14.1% (inactive).

As to `CC1c2ccccc2-c2ccccc2N1C(=O)c1cccc(C(=O)N2c3ccccc3-c3ccccc3C2C)n1` (stereo not given), the growth inhibition is 18.1% (inactive).

In the case of `O=C(O)C12CCCCC1CCCC2` (stereo not given), the growth inhibition was 10.7% (inactive).

With `N#CC1(Cc2ccccc2[N+](=O)[O-])c2ccccc2C2C(N1C(=O)c1ccccc1)C2(Cl)Cl` (stereo not given), the growth inhibition is 6.95% (inactive).

With `CCn1nnc2c(C(N)=O)ncn2c1=O`, the growth inhibition is -16.6% (inactive).

For the compound `O=C(/C=C/c1ccccc1)NCC(O)CO` (stereo not given), the growth inhibition is 11.7% (inactive).

With `CN(C)CCCOc1nc2c(c(=O)n(C)c(=O)n2C)n1C` (tested in a mixture with another compound), the growth inhibition is -7.15% (inactive).

Take `COc1cc2cccc(N=Cc3cccc(OC)c3OC(C)C)c2cc1OC`: the growth inhibition is -8.6% (inactive).

On to `O=C(Cc1ccccc1)NC(=O)Nc1ccccc1`, for which the growth inhibition is 0.4% (inactive).

Regarding `COC(=O)c1cc(=O)c2ccc(Cl)cc2[nH]1`, the growth inhibition was -25.3% (inactive).

For the compound `COc1ccc(SC(N(C)C)=[N+](C)C)cc1`, the growth inhibition is 3.8% (inactive).

Consider `CCN(CC)CCNc1cc(OC)c(N)c2cccnc12`, for which the growth inhibition is 40.4% (inactive).

Consider `Cc1cc(C)nc(NS(=O)(=O)c2ccc(NC(=O)c3cccc4c(Nc5ccc(S(=O)(=O)N=C(N)N)cc5)c5ccc(Cl)cc5nc34)cc2)n1`, for which the growth inhibition was 32.8% (inactive).

As for `CN(N)c1cc(=O)n(C)c(=O)n1C`, the growth inhibition was 15.6% (inactive).

For `C=C(Cl)CSC(C)(C)C`, the growth inhibition is -8.5% (inactive).

As to `CCCCc1ccc(Nc2nc(OC)c3ncn(C4CC(O)C(CO)O4)c3n2)cc1` (stereo not given), the growth inhibition is 86.8% (active).

As for `c1ccc(CNCCCNCCCCNCCCNCc2ccccc2)cc1`, the growth inhibition was 7.45% (inactive).

Take `OC1CCC(C2C3CCCCC3C3CCCCC3C2C2CCC(O)CC2)CC1` (stereo not given): the growth inhibition is 96.8% (active).

`CC(=O)Nc1ccc(S(=O)(=O)O)nc1`: the growth inhibition is -6.9% (inactive).

In the case of `CC1=C(C(=O)NCc2ccccc2)C(/C=C/c2ccccc2)C(C(=O)NCc2ccccc2)=C(C)N1`, the growth inhibition was 34.3% (inactive).

In the case of `CCc1ccc(-c2c(-c3ccccc3)c(-c3ccccc3)c(-c3ccccc3)c(-c3ccccc3)c2-c2ccccc2)cc1`, the growth inhibition is 30.9% (inactive).

Turning to `O=C/C(=C1/C=Cc2cc([N+](=O)[O-])ccc2S1)c1ccccc1`, the growth inhibition was -6.6% (inactive).
